Screens from PubChem BioAssay.
Shown are actives, neighbours in structure and some others; about 2.4% of the full set was active somewhere.
D2 PAM-1: HTS Assay for Positive Allosteric Modulators of the Human D2 Dopamine Receptor: Primary Screen for Potentiators. actives 0.34% (n = 340,000). HEK293 T-REx D2, calcium flux, EC20 dopamine potentiation. D(2) dopamine receptor (Homo sapiens), P14416. potentiation, % at 10 µM;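 active means potentiation over 3 SD above the plate norm, cut at about 30% in these data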
Target sequence (P14416 whole entry, looked up): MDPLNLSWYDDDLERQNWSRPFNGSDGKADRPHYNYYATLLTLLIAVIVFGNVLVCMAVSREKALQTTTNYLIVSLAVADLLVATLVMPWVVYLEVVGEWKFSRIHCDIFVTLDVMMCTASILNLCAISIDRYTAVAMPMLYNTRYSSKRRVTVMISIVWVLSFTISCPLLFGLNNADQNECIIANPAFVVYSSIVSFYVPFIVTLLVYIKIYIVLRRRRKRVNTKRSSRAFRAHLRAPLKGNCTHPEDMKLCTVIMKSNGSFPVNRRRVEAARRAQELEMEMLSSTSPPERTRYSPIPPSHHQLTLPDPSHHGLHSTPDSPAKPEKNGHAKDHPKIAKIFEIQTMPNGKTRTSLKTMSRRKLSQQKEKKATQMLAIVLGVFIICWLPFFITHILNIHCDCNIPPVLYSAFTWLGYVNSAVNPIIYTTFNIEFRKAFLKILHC
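Tetracycline-induced HEK293 T-REx cells force-coupled to calcium signalling expressed D2; compounds were pin-added after a 10 s baseline, read kinetically 180 s, then an EC20 dopamine challenge followed with a further 180 s calcium read.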
D2 PAM-2: Beta-Arrestin HTS for Positive Allosteric Modulators of the Human D2 Dopamine Receptor: Potentiators; D(2) dopamine receptor (Homo sapiens), P14416; DiscoveRx D2 beta-arrestin cells, luminescence, 90 min; 100% = 57 uM dopamine signal; potentiation, % (no concentration beside the values); actives 0.23% (n = 360,000); in the data active means potentiation above about 50%
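PathHunter beta-arrestin assay in DiscoveRx D2 cells. Compounds were added with an EC20 of dopamine (50 nM final) for 90 min at 37 deg C. Luminescence was read 1 h after detection reagent, with 57 uM dopamine as the EC100 control.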
D2 ag-1: Beta-Arrestin HTS for Positive Allosteric Modulators of the Human D2 Dopamine Receptor: Agonists; D(2) dopamine receptor (Homo sapiens), P14416; DiscoveRx PathHunter D2 beta-arrestin, luminescence, 90 min; 100% = 57 uM dopamine signal; activation, % (test concentration not listed); actives 0.084% (n = 360,000); AID 624465, 2012; in the data active means activation above about 40%
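DiscoveRx PathHunter D2 beta-arrestin cells (2,100/well) attached overnight, then compound-stimulated 90 min at 37 C in HBSS/10 mM HEPES/0.1% Tween-20 buffer; beta-galactosidase complementation read by luminescence after 1 h at ambient temperature. Dopamine 57 uM final (EC100) as control.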
D2 ag-2: HTS Assay for Allosteric Agonists of the Human D2 Dopamine Receptor: Primary Screen for Agonists | HEK293 T-REx D2 cells, calcium flux agonist mode | activation, % at 2 µM | actives 0.53% (n = 340,000);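 active means activation over 3 SD above normal in the single-dose calcium agonist read, cut at about 30% in these data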
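HEK293 Trex D2 cells, tetracycline-induced, o/n 30 C 5% CO2; no-wash Ca dye, RT 30–90 min; 10-cycle baseline, 23 nl cpd added, kinetic Ca read 180 s; agonist hits = positive Ca response.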
D2 antagonist: HTS Assay for Allosteric Antagonists of the Human D2 Dopamine Receptor: Primary Screen for Antagonists | D(2) dopamine receptor (Homo sapiens), P14416 | HEK293 TREx D2 cells, calcium flux, dopamine EC80 | inhibition, % at 10 µM | actives 2% (n = 340,000) | AID 485344, 2010; in the data active means inhibition above about 30%; inactive means below that, where a call was filed
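Compounds are added to dye-loaded, induced HEK293 T-REx cells coupled to calcium release via D2; after a 3 min kinetic read an EC80 dopamine stimulus is given and fluorescence is recorded for 3 more min.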
Large screens that a line does not name were inactive.

CN(CC(=O)Nc1ccc(Cl)c(C(F)(F)F)c1)C(=O)c1cccs1	none
COc1ccccc1N1CCN(C2CCCN(Cc3cccc(O)c3)C2)CC1 (configuration not stated)	D2 antagonist 48.6
COc1ccc(NC(=O)CSc2nc(-c3ccccc3)[nH]c2-c2ccccc2)cc1OC	none (no result: D2 PAM-2, D2 ag-1, D2 antagonist)
COc1ccc(N2CCN(CCOc3ccc4c(C)cc(=O)oc4c3)CC2)cc1	D2 antagonist 72
Cc1cnn(C(=O)c2cc(-c3ccccc3)nc3ccccc23)c1	D2 antagonist 55
Cc1ccccc1C(=O)N(Cc1nc(-c2ccc(Cl)cc2)no1)C(C)C	none (no result: D2 PAM-2, D2 ag-1, D2 antagonist)
O=C(CN1CCc2ccccc2C1)Nc1ccccc1Cl	D2 ag-2 31, D2 antagonist 61
CSCCC(NC(=O)c1ccco1)C(=O)O (configuration not stated)	D2 PAM-1 31
CC(=O)/C(C[N+]1(C)CCCCC1)=N\O	D2 antagonist 44 (no result: D2 PAM-1)
Cc1c(C(=O)NCc2cccc(Br)c2)oc2ccc3c(c12)C(=O)CC(C)(C)O3	none (no result: D2 PAM-2, D2 ag-1, D2 antagonist)
COc1cccc(N2CCN(c3ncnc4c3[nH]c3ccc(F)cc34)CC2C)c1 (configuration not stated)	D2 PAM-2 52
CC(C)CN(C(=O)Cn1nnc(-c2ccc(Cl)cc2)n1)C1CCS(=O)(=O)C1 (configuration not stated)	none (no result: D2 PAM-1, D2 ag-2, D2 antagonist)
Cc1oc2ccc(O)c(CN3CCCCCC3)c2c1C(=O)Nc1cccc(Cl)c1C	none (no result: D2 PAM-2, D2 ag-1, D2 antagonist)
O=C(CSc1ccc(-c2ccc(F)cc2)nn1)NCCc1ccccc1	none
NCCCCCc1nnc(SCc2ccc(F)cc2)o1	none (no result: D2 PAM-2, D2 ag-1, D2 antagonist)
COc1ccc(N2CCN(CCC(N)=O)CC2)cc1	none
Cc1ccc(NC(=O)CS(=O)CC(=O)NC2CCN(Cc3ccccc3)CC2)c(C)c1 (configuration not stated)	none
CC(=O)CC(c1ccccc1)S(=O)(=O)c1ccc([N+](=O)[O-])cc1 (configuration not stated)	D2 antagonist 70.3
CN(C(=O)c1ccc2c(c1)N(Cc1cccc(Cl)c1)C(=O)c1ccccc1S2(=O)=O)C1CCCCC1	none (no result: D2 PAM-2, D2 ag-1, D2 antagonist)
COC(=O)c1c(NC(=O)CN2CCN(c3ccccc3)CC2)c2c(C)cccc2n1C	none
CC(C)NS(=O)(=O)c1ccc(OCC(=O)N2CCc3ccccc3C2)cc1	D2 antagonist 30
CCCCn1c(Nc2ccccc2)nc2ccccc21	D2 antagonist 36
c1ccc(-c2ncnc3nc4n(c23)CCC4)cc1	D2 antagonist 33.7
O=C(CN1CCc2[nH]c3ccccc3c2C1)N1CCCCC1	none
Cc1ccc(NC(=O)CSc2nncs2)cc1Cl	D2 antagonist 47.8
CCOC(=O)c1sc(NC(=O)CSc2n[nH]c(-c3ccc(Cl)cc3Cl)n2)c(C#N)c1C	D2 PAM-1 31
COc1ccc(NC(=O)c2oc3ccc(S(=O)(=O)N4CCC5(CC4)OCCO5)cc3c2C)cc1Cl	none (no result: D2 PAM-2, D2 ag-1, D2 antagonist)
CCCCN1C(=O)C(O)(CC(=O)c2ccccc2OC)c2ccccc21 (configuration not stated)	D2 antagonist 33
O=C(c1cccs1)N1CCN=C1SCc1ccccc1F	D2 ag-2 33.4
CCOP(=O)(OCC)/C(=N/OC(=O)c1cccc([N+](=O)[O-])c1)C(N)=O	none
COc1ccc(N2CCN(C(=O)c3cc(-c4ccc(C)c(F)c4)on3)CC2)cc1	none (no result: D2 PAM-2, D2 ag-1, D2 antagonist)
